The values below come from PubChem BioAssay (Tox21).

Experiment [1] in a line: qHTS assay to test for compound auto fluorescence at 535 nm (green) in HEK293 cells (AID 720680).
Experiment [2] in a line: qHTS assay to test for compound auto fluorescence at 460 nm (blue) in HEK293 cell free culture (AID 720681). The essentials: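 Compounds were added to cell-free DMEM with 10% FBS and fluorescence read directly. The blue channel used 405 nm excitation and 460 nm emission, with triamterene as the reference fluorophore.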
Experiment [3] is described as follows: qHTS assay to test for compound auto fluorescence at 590 nm (red) in HEK293 cell free culture (AID 720683). The essentials: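 Cell-free wells of DMEM with 10% FBS received compound, and intrinsic fluorescence was read at excitation/emission 540/590 nm. Values expressed as equivalence to Rose Bengal sodium.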
Experiment [4] in a line: qHTS assay to test for compound auto fluorescence at 590 nm (red) in HepG2 cell free culture (AID 720684). The essentials:
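Auto fluorescence equivalency versus Rose Bengal sodium, red channel Ex/Em 540/590 nm; compounds in cell-free MEM/10% FBS; DMSO vehicle control.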

Experiment [5] in a line: qHTS assay to test for compound auto fluorescence at 460 nm (blue) in HepG2 cell free culture (AID 720685). The gist of the method: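 Cell-free plates of MEM plus 10% FBS received 23 nL compound or DMSO vehicle; blue-channel (405/460 nm) intensity scored against triamterene as reference fluorophore.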
The nature of experiment [6]: qHTS assay to test for compound auto fluorescence at 535 nm (green) in HepG2 cell free culture (AID 720686).
Experiment [7] can be described thus: qHTS assay to test for compound auto fluorescence at 460 nm (blue) in HepG2 cells (AID 720687). The gist of the method: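 HepG2 cells in MEM with 10% FBS, attached overnight at 37 C, were exposed to compound or DMSO for 1 hr at 37 C, 5% CO2. Blue fluorescence was read at 405/460 nm, with triamterene as reference fluorophore.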
For experiment [8], the target named is Glucocorticoid receptor (Homo sapiens) (UniProt P04150). The experiment is described as follows: qHTS assay to identify small molecule agonists of the glucocorticoid receptor (GR) signaling pathway (AID 720691; active = well fitted activation curve with a large enough effect in the signal ratio in the repeat runs, not every such curve was filed as active; the % refers to the signal ratio; also: potency is read from the fitted curve at half-maximal effect). The gist of the method:
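Agonist-mode qHTS in HeLa cells stably expressing a glucocorticoid-response-element beta-lactamase reporter. Fluorescence intensity read with FRET substrate (2 h, room temperature) after 18 h compound treatment at 37 C.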

The nature of experiment [9]: qHTS assay to identify small molecule antagonists of the glucocorticoid receptor (GR) signaling pathway - cell viability counter screen (AID 720693). Also: nearly all actives have a fitted effect of over 55% in size.
Experiment [10] is described as follows: qHTS assay for identifying genotoxic compounds that show differential cytotoxicity against isogenic chicken DT40 cell lines with known DNA damage response pathways - wild type cell line (AID 743012). Also: nearly all actives have a fitted effect of over 60% in size. Also: potency is read from the fitted curve at half-maximal effect. The essentials:
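Viability by ATP luminescence (CellTiter-Glo, 30 min RT) after 40 h compound treatment at 37 C/5% CO2, using 300 parental DNA repair-proficient DT40 cells per well.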

The nature of experiment [11]: qHTS assay for identifying genotoxic compounds that show differential cytotoxicity against isogenic chicken DT40 cell lines with known DNA damage response pathways - Rev3 mutant cell line (AID 743014). Also: nearly all actives have a fitted effect of over 55% in size. Also: potency is read from the fitted curve at half-maximal effect.
The nature of experiment [12]: qHTS assay for identifying genotoxic compounds that show differential cytotoxicity against isogenic chicken DT40 cell lines with known DNA damage response pathways - Rad54/Ku70 mutant cell line (AID 743015). Also: nearly all actives have a fitted effect of over 60% in size. Also: potency is read from the fitted curve at half-maximal effect.
Experiment [13] in a line: qHTS assay to identify small molecule antagonists of the androgen receptor (AR) signaling pathway using the MDA cell line - cell viability counter screen (AID 743041; also: nearly all actives have a fitted effect of over 45% in size; also: potency is read from the fitted curve at half-maximal effect). The gist of the method:
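Compound exposure lasted 16 h at 37C in MDA-kb2 AR-luc cells stimulated with R1881. Protease-based CellTiter-Fluor reagent was applied for the final 30 min and fluorescence measured.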

Experiment [14] addresses Glucocorticoid receptor (Homo sapiens) (UniProt P04150). The experiment is described as follows: qHTS assay to identify small molecule antagonists of the glucocorticoid receptor (GR) signaling pathway (AID 720692; active = well fitted inhibition curve with a large enough effect in the signal ratio in the repeat runs, not every such curve was filed as active; the % refers to the signal ratio). The gist of the method:
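Inhibition of dexamethasone-driven (5 nM final) beta-lactamase expression was measured in GRE-reporter HeLa cells over 18 h at 37C. Fluorescence was read after 2 h with the B/G FRET substrate at room temperature.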

A short description of experiment [15]: qHTS assay to identify small molecule antagonists of the androgen receptor (AR) signaling pathway - cell viability counter screen (AID 743033; also: nearly all actives have a fitted effect of over 45% in size).
Experiment [16] is described as follows: qHTS assay to identify small molecule antagonists of the thyroid receptor (TR) signaling pathway - cell viability counter screen (AID 743064). Also: nearly all actives have a fitted effect of over 50% in size. Also: potency is read from the fitted curve at half-maximal effect. The essentials: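 GH3.TRE-Luc rat pituitary cells dosed after 4 hr plating, co-stimulated with T3 at 1 nM final, incubated 23.5 h at 37 C. Viability measured in the same wells by CellTiter-Fluor fluorescence after 30 min further at 37 C.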

Experiment [17] deals with Androgen receptor (Homo sapiens) (UniProt P10275). The experiment is described as follows: qHTS assay to identify small molecule agonists of the androgen receptor (AR) signaling pathway (AID 743036; active = well fitted activation curve with a large enough effect in the signal ratio in the repeat runs, with a control signal flat, not every such curve was filed as active; the % refers to the signal ratio). The gist of the method: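 AR-UAS-bla HEK293 cells, plated 4 h before dosing, were treated with compound for 16 h at 37C. beta-Lactamase reporter read after 2 h with LiveBLAzer B/G FRET substrate at room temperature.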

The target is the same in experiment [18]. The experiment is described as follows: qHTS assay to identify small molecule agonists of the androgen receptor (AR) signaling pathway using the MDA cell line (AID 743040; also: nearly all actives have a fitted effect of over 20% in size). The essentials:
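Testing was done with the MDA-kb2 AR-luc line, a human breast carcinoma stably transfected with MMTV-luciferase containing AR and GR response elements. Cells were exposed 16 h at 37C before ONE-Glo luminescence detection.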

The target is the same in experiment [19]. The experiment is described as follows: qHTS assay to identify small molecule antagonists of the androgen receptor (AR) signaling pathway using the MDA cell line (AID 743042; also: nearly all actives have a fitted effect of over 55% in size; also: potency is read from the fitted curve at half-maximal effect). The essentials: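 MDA-kb2 breast carcinoma cells carrying MMTV-luciferase (AR/GR responsive) were co-treated with compounds and the agonist R1881 for 16 h at 37C. Inhibition read as ONE-Glo luminescence; CellTiter-Fluor fluorescence measured in parallel for cytotoxicity.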

The nature of experiment [20]: qHTS assay to test for compound auto fluorescence at 535 nm (green) in HEK293 cell free culture (AID 720682). The gist of the method:
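Green-label autofluorescence (485 nm excitation, 535 nm emission) measured on compound added to cell-free culture medium (DMEM, 10% FBS). Output is expressed relative to fluorescein.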

Values without a mark were called inactive. Records with an inconclusive call do not appear. Active and inactive are the calls of the source. Unless noted, calls follow the shape of the dose curve; as a rule, active = well fitted curve in the direction sought with a large enough effect in the repeat runs; inconclusive = weak or mixed curves; inactive = no such curve, though single readings can be large; an effect the other way counts as inactive or inconclusive.
% is scaled to controls: 0 for no effect and ±100 for the full control effect.

Chain of Glucocorticoid receptor (Homo sapiens) (P04150 whole entry, looked up): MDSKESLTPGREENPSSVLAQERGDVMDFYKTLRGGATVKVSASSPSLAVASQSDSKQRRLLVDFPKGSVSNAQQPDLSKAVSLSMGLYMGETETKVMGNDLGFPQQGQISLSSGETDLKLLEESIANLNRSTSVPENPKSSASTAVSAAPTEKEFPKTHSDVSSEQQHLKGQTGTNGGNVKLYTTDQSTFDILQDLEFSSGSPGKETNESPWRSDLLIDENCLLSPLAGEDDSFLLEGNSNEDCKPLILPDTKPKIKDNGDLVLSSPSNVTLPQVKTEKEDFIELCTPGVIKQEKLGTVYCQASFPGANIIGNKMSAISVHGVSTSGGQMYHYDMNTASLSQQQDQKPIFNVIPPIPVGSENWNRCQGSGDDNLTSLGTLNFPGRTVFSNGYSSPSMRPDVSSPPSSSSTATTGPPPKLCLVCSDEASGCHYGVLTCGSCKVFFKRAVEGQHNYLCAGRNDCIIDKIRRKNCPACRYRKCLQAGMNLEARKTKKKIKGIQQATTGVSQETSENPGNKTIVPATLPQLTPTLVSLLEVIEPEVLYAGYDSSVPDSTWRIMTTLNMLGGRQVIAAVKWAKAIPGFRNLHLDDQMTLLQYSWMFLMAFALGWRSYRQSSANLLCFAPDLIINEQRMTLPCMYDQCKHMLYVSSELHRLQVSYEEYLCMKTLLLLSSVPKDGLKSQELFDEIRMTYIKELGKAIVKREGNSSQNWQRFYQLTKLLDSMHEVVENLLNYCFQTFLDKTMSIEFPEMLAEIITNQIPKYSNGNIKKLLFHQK
Chain of Androgen receptor (Homo sapiens) (P10275 whole entry, looked up): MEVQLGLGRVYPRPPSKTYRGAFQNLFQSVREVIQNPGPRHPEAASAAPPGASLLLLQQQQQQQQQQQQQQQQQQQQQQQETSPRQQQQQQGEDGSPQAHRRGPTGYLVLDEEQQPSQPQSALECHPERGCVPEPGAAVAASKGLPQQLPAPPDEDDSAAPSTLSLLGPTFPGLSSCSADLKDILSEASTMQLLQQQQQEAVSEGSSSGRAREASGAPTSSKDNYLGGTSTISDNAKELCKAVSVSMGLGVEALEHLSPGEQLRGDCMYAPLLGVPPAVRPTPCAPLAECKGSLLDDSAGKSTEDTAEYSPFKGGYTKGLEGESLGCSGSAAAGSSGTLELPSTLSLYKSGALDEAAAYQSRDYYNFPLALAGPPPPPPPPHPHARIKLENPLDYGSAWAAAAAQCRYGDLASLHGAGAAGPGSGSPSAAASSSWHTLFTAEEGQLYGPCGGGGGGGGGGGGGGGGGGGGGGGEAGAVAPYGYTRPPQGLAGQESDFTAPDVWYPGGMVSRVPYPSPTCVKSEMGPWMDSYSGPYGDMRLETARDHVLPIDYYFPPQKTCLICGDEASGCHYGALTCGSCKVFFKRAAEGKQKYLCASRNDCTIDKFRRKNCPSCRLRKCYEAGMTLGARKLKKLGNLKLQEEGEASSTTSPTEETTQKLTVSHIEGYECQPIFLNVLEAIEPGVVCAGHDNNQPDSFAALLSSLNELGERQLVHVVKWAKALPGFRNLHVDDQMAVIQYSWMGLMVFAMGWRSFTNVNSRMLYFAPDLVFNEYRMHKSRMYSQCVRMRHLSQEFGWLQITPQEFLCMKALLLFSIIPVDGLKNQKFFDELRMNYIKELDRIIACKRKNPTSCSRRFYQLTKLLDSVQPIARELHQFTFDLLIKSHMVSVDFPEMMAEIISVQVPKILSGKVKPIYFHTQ

`CCCCC(=O)O[C@]1(C(=O)CO)[C@@H](C)C[C@H]2[C@@H]3CCC4=CC(=O)C=C[C@]4(C)[C@@]3(F)[C@@H](O)C[C@@]21C`: the compound was classed as inactive in experiment [1], in experiment [3], in experiment [4] and in experiment [6]. Moreover, the Potency result in experiment [2], in experiment [5], in [7], in experiment [9] and in [13] was “inactive” in each case. Moreover, the Potency in experiment [8] is 1.9 nM (active); in experiment [10], 43.3 µM (active); in experiment [11], 24.3 µM (active); in [12], 24.3 µM (active).

Take `O=C(C(=O)c1ccccc1)c1ccccc1`: the compound was classed as inactive in experiment [1], in experiment [3], in experiment [4] and in experiment [6]. Further, the Potency entry in experiment [2], in [5], in experiment [8], in [14], in experiment [9] and in experiment [12] was “inactive” throughout. Further, the Potency entry in experiment [15] and in [16] was “inactive” each time.

For `O=C(O)Cc1ccc(-c2ccccc2)cc1`, the fluorescence, % of fluorescein in experiment [1] was -0.0578% [at 18.6 µM]. Moreover, the fluorescence, % of fluorescent control in [2] is 0% [at 18.6 µM]; in experiment [3] it was 0.0962% [at 18.6 µM]; in [5], -0.109% [at 18.6 µM]; in [7] it was -0.1% [at 18.6 µM]. For the same compound, the fluorescence, % of Rose Bengal in [4] is -0.0701% [at 18.6 µM]. The fluorescence, % of fluorescein control in experiment [6] is -0.0983% [at 18.6 µM]. Besides, the Potency entry in experiment [8], in experiment [14], in experiment [9], in experiment [10], in [11] and in experiment [12] was “inactive” each time. Besides, the Potency entry in experiment [17], in experiment [18], in experiment [13], in experiment [19] and in experiment [16] was “inactive” each time.

In the case of `CCCCCCOC(=O)C(C)C`, the compound was classed as inactive in [1], in experiment [20], in [3], in [4] and in experiment [6]. Moreover, the Potency entry in experiment [2], in experiment [5], in [9], in [10], in experiment [12] and in experiment [15] was “inactive” each time.

With `COc1cc2c(cc1OC)-c1cc(=Nc3c(C)cc(C)cc3C)n(C)c(=O)n1CC2`, the compound was called inactive in experiment [1], in [20], in experiment [3], in experiment [4] and in experiment [6]. Besides, the Potency result in [2], in experiment [5] and in [18] was “inactive” throughout. The Potency in [10] is 2.66 µM (active); in experiment [12], 6.68 µM (active); in experiment [19] it was 29.8 µM (active); in [16], 21.1 µM (active).

On to `Cc1cc2nc3ccc(=[N+](C)C)cc-3sc2cc1N`, for which the result in experiment [1], in [3], in experiment [4] and in [6] was inactive. Further, the Potency result in [2], in [5] and in experiment [18] was “inactive” each time. For the same compound, the Potency is 0.596 µM (active) in experiment [10]; 2.11 µM (active) in experiment [11]; 0.596 µM (active) in [12]; 8.41 µM (active) in experiment [13]; 4.22 µM (active) in [19].

As for `CC[C@H](NC(=O)c1cc(F)ccc1NS(=O)(=O)c1cccc2cccnc12)c1ccccc1`, the result in experiment [1], in experiment [3], in experiment [4] and in experiment [6] was inactive. In addition, the Potency result in [2], in experiment [5], in experiment [9] and in experiment [15] was “inactive” throughout. Moreover, the Potency in experiment [11] was 57.9 µM (active); in [12] it was 64.9 µM (active).

Consider `CC(C)(C)C(=O)C(Oc1ccc(Cl)cc1)n1ccnc1` (configuration not stated), for which the compound was classed as inactive in experiment [1], in experiment [3], in experiment [4] and in experiment [6]. The Potency entry in experiment [2], in [5], in experiment [7] and in experiment [9] was “inactive” each time. Moreover, the Potency was 13.3 µM (active) in experiment [10], 26.6 µM (active) in [11] and 21.1 µM (active) in [12].

As for `CC(=O)Nc1ccc(N)cc1`, the compound was classed as inactive in experiment [1], in experiment [3], in [4] and in experiment [6]. Moreover, the Potency result in [2], in experiment [5], in experiment [7], in [8], in [14] and in experiment [9] was “inactive” throughout. For the same compound, the Potency entry in [10], in experiment [11], in [12], in [15], in experiment [17] and in experiment [18] was “inactive” throughout. The Potency entry in experiment [13] and in experiment [19] was “inactive” throughout.
